bovine MsrA act: activates bovine MsrA enzyme; purified bovine MsrA, absorbance read-out; actives 0.3% (n = 360,000); activation, % at 10.6 µM; in the data active means activation above about 7.5%;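 further: 0% = vehicle and 100% = reference activator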
MsrA inhibitor: inhibits bovine methionine sulfoxide reductase A. purified bovine MsrA, absorbance read-out. inhibition, % at 15.5 µM. actives 0.75% (n = 360,000). AID 651718; in the data active means inhibition above about 4.5%;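 further: 0% = vehicle wells with enzyme and 100% = reference inhibitor wells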
PKA-R1A activ: activators of PKA-R1A complex; AID 504707; PKA-R1A dissociation, Cy5-IP20 fluorescence polarization; scaled: DMSO 0%, 113 µM cGMP 100%; actives 0.083% (n = 340,000); P00514+P68181; activation, % at 11.4 µM;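 active means percent activation above the mean of all tested compounds plus 3 SD, cut at about 19% in these data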;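 further: higher means more PKAc released from R1A so a rise in polarization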
PKA-R2B act: PKA-R2B complex activation; P22694+P31323; AID 504700; activation, % at 11.4 µM; PKA-R2B holoenzyme dissociation, Cy5-IP20 fluorescence polarization; R2B truncated from residue 108, S112A mutant; 0% DMSO only, 100% 113 µM cGMP; actives 0.079% (n = 340,000);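 active means activation above a cutoff set at the mean over all compounds plus 3 SD, cut at about 18% in these data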;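 further: higher means more holoenzyme dissociation and a rise in polarization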
Target sequence (P31323 whole entry, looked up, other chains not shown, the tested form may be a part): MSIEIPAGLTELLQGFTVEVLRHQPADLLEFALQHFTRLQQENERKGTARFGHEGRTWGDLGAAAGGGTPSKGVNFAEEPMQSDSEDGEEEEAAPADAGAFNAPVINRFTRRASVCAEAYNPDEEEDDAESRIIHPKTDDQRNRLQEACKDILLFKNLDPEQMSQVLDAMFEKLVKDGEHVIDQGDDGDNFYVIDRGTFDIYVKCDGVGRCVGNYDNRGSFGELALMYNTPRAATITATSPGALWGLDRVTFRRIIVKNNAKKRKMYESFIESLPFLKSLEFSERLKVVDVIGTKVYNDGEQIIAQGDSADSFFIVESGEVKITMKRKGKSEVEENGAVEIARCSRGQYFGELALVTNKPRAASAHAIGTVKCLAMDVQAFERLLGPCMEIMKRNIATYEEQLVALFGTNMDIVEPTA
MsrA activ conf: bovine methionine sulfoxide reductase A activation confirmed; shares compounds with bovine MsrA act; purified bovine MsrA, absorbance read-out; actives 12% (n = 1,000); activation, % at 10.6 µM; in the data active means activation above about 4%;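 further: enzyme coupled to thioredoxin and thioredoxin reductase with NADPH; 0% = vehicle wells and 100% = reference activator wells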
Numbers without * were called inactive; x = no result given. In the library only some 1.1% were active in any assay of this set; here they are far more common.

SMILES	bovine MsrA act	MsrA inhibitor	PKA-R1A activ	PKA-R2B act	MsrA activ conf
N#CC(c1ccccc1O)N1N=C(c2ccccc2)CC1c1ccccc1 (centres undefined)	-5.9	2.8	2.0	2.4	x
COc1ccc(/C=N/Nc2cc(C)nc(NS(=O)(=O)c3ccc(C)cc3)n2)cc1	-2.0	2.9	-3.4	-1.4	x
COc1ccc2oc(C(=O)NCC(c3ccco3)N(C)C)c(C)c2c1 (centres undefined)	-2.0	0.1	-12.4	3.6	x
CSc1ccc(S(=O)(=O)Nc2ccc3c4c(cccc24)CC3)cc1	11.0*	0.4	2.8	-2.7	-0.1
COC(=O)[C@]12C[C@H](CC(=O)NCC34CC5CC(CC(C5)C3)C4)C(=O)N(Cc3ccccc3)C1=C[C@H](C(C)(C)C)O[C@@H]2C	x	-0.8	x	x	x
COc1ccccc1/C=N/NC(=O)c1ccc2c(c1)OCO2	4.6	2.0	-3.3	7.3	x
CSc1ccc(Oc2cccc3c2S(=O)(=O)N(C2CC2)C[C@@H](COCc2ccccc2)O3)cc1C	x	0.1	x	x	x
CN(C)C(CNC(=S)Nc1ccccc1Cl)c1cccnc1 (centres undefined)	7.9*	-0.8	-10.3	-4.4	-1.1
Cc1ccc(NC(=O)CN(C)C(=O)C2CCC2)cc1	-1.6	0.1	-3.7	-5.4	x
CCc1nnc(N/N=C/c2cccs2)n1N	8.1*	1.6	-5.5	-3.1	-2.1
O=c1c2ccc([N+](=O)[O-])cc2ncn1CCOc1cccc(Br)c1	7.8*	0.0	-5.0	-18.3	-2.1
O=C1NCCN(Cc2ccc(Cl)c(F)c2)C1CC(=O)N1CCCCO1 (centres undefined)	8.6*	-1.2	-5.5	0.3	-2.1
CCOC(=O)C1(C)CCN1C(=O)COc1ccc(C(C)(C)C)cc1 (centres undefined)	8.2*	-0.3	x	x	-0.2
COc1cccc(-c2nc(N3CCC(C)CC3)c3ccccc3n2)c1O	8.2*	2.5	3.1	-4.6	-4.8
O=C(Nc1c2c(nn1-c1ccc([N+](=O)[O-])cc1)CS(=O)(=O)C2)c1cccs1	-3.2	0.6	-6.3	5.1	x
O=C(Nc1c2c(nn1-c1ccc([N+](=O)[O-])cc1)CS(=O)(=O)C2)c1ccccc1F	7.9*	1.0	-3.3	4.9	-1.0
Cc1c(C#N)c(N=CN(C)C)c(C(=O)c2ccc(Br)cc2)n1-c1ccccc1	0.5	1.6	0.6	-4.0	x
Cc1ccc(S(=O)(=O)NC2=C(N3CCN(Cc4ccccc4)CC3)C(=O)c3ccccc3C2=O)cc1	7.8*	-0.9	-0.1	6.4	-1.4
O=C(NC1CC1)c1ccc(NS(=O)(=O)c2ccc(F)cc2)cc1	10.6*	0.1	-3.8	-6.1	-1.4
CCCCN(C(=O)c1cc(Cl)nc2ccccc12)c1c(N)n(Cc2ccccc2)c(=O)[nH]c1=O	11.5*	0.3	5.5	-10.0	0.4
COc1ccccc1NC(=O)CCNC(=O)C1CCN(S(=O)(=O)c2ccccc2)CC1	0.9	-0.1	6.2	-11.7	x
Cc1cc(C)nc(N/N=C/c2cccc([N+](=O)[O-])c2)n1	10.3*	1.4	x	x	-1.5
Oc1c(Br)cc(Br)cc1CNc1ccc(F)cc1	8.9*	-0.3	2.6	0.0	-1.1
NC(=O)CC(NC(=O)c1ccccc1)c1ccc(N2CCC(Cc3ccccc3)CC2)c([N+](=O)[O-])c1 (centres undefined)	-1.0	-0.6	8.2	-8.8	x
CCCC/C(O)=C1\C(=O)CC(C)(C)CC1=Nc1ccccc1OC	8.7*	-0.6	-7.7	-1.3	-0.2
SMILES	bovine MsrA act	MsrA inhibitor	PKA-R1A activ	PKA-R2B act	MsrA activ conf
Cc1cc(C)nc(N/N=C/c2ccccc2)n1	-5.2	x	-1.4	2.1	x
O=C(COC(=O)c1c[nH]c2ccccc12)NC1CCCC1	21.6*	-1.3	-3.0	-3.1	-1.9
Cc1cccc(OCCC(=O)OC(C)C(=O)Nc2ccc(Cl)cn2)c1 (centres undefined)	15.5*	-0.4	6.0	-11.1	-1.9
COc1ccc(NC(=O)c2ccc(-n3cnnn3)cc2)c([N+](=O)[O-])c1	-0.7	-0.6	-6.5	-0.6	x
COc1cccc(OCC(O)CNC(=O)c2oc3ccc(C)cc3c2C)c1 (centres undefined)	9.5*	-0.3	1.1	-6.7	-2.5
Cc1[nH]nc2c1C(c1ccc(Br)cc1)N(c1ccccc1)C2=O (centres undefined)	x	-0.4	x	x	x
Cc1cc(NC(=O)C(C)C)ncc1NC(=O)Cc1ccccc1	9.6*	-0.2	-2.7	-10.0	-3.0
N#Cc1ccc(CSCC(=O)NN=C2CCCC2)cc1	-1.6	-0.9	-8.4	-10.5	x
CCOC(=O)C1(C)CCCN(C(=O)c2cccc(C(F)(F)F)c2)C1 (centres undefined)	-3.8	0.8	x	x	x
NC(=O)c1ccc(OCC(=O)N2CCNC2=O)cc1	3.2	-0.1	-0.8	-6.1	x

Source: PubChem BioAssay (The Scripps Research Institute Molecular Screening Center)
